In the library only some 6.1% were active in any assay of this set; here they are far more common.
VP16 counter – counter-screen for ROR gamma inhibitors: Gal4-VP16 reporter; actives 3.5% (n = 310,000); AID 2546; Potency, µM (highest dose often 53.6 µM), for the others: at the highest dose activity, negative = inhibition, hits mostly inhibitors; Drosophila S2 Gal4-VP16 UAS-luciferase, luminescence, 20 h;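 note: Gal4-VP16 expression switched on by copper sulfate through the metallothionein promoter; % is set by controls: 0 for no effect and ±100 for the full control effect; nearly all actives have a fitted effect of over 50% in size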
TGFb SMAD3 inh – blocks TGF-b signaling | HepG2 CAGA-GFP TGF-b/SMAD3 reporter, GFP fluorescence, 18 h; TGF-beta stimulated, 500 pg/mL final | actives 1.2% (n = 410,000) | Potency, µM (series often up to 46.1 µM), without a hit: at the top dose activity, negative = inhibition, actives largely listed as inhibitors; note: % is set by controls: 0 for no effect and ±100 for the full control effect; nearly all actives have a fitted effect of over 65% in size
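Read-out: total well GFP (ex488/em500-530) summed from mean per-cell fluorescence. Cells: HEPG2 CAGA-GFP, 1% FBS DMEM, 18 h at 37 degrees C with 500 pg/mL final TGF-beta. Unstimulated wells served as the full-inhibition control; stimulated DMSO wells = 0%.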
ATXN viability – reduces viability in counter-screen for ATXN expression inhibitors | Potency, µM (series often up to 56.7 µM), usual class: cytotoxic | S2 cells (HEK-293 line with an ATXN2-luciferase reporter) viability, CellTiter-Fluor protease fluorescence, 24 h | actives 0.49% (n = 400,000); note: nearly all actives have a fitted effect of over 40% in size
HepG2 viability – HepG2 cytotoxicity, counter-screen for TGF-b inhibitors; Potency, µM (highest dose often 46.1 µM), inactives show at the top dose activity change, negative = cytotoxicity, hits mostly cytotoxic; actives 0.76% (n = 410,000); HepG2 CAGA-GFP viability, ATP luminescence, 18 h; AID 588856
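CellTiter-Glo luminescence gave cytotoxicity after 18 hours at 37 degrees C. The cells were HepG2 CAGA-GFP in 1% FBS DMEM, stimulated with 500 pg/mL TGF-beta after compound addition. %Activity was normalised to no-cell wells (complete cell-killing) and DMSO (no toxicity), and curves were fitted and classified.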
RORg inh – ROR gamma (mouse) transcription inhibition; Potency, µM (top dose mostly 53.6 µM), for inactives: at the top dose activity change, negative = inhibition, usual class: inhibitors; Drosophila S2 Gal4-RORgamma UAS-luciferase reporter, 20 h; P51450; actives 5.4% (n = 310,000); note: % is set by controls: 0 for no effect and ±100 for the full control effect; nearly all actives have a fitted effect of over 60% in size
Target sequence (P51450 whole entry, looked up, the tested form may be a part): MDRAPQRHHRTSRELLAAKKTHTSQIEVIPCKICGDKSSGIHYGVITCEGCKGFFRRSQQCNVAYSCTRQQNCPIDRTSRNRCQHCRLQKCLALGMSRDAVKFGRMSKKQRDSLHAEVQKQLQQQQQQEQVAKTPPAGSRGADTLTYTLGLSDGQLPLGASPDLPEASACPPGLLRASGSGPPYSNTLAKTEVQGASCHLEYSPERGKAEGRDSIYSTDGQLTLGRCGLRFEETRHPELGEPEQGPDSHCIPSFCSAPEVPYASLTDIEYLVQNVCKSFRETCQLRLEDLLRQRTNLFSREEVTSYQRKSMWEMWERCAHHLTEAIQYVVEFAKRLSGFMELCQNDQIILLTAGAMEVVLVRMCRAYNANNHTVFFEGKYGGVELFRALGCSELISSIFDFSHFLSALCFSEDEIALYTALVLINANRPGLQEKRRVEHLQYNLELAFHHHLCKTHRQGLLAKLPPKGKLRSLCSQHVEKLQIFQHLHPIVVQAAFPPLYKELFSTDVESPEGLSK
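Drosophila Schneider cells stably carrying a metallothionein-driven Gal4 DBD–ROR gamma fusion and a UAS-Photinus luciferase reporter were exposed to compound for 1 hr, then induced with copper sulfate (700 uM final) for 20 hr at ambient temperature before luminescence reading.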
ATXN2 expr inh – inhibitors of ATXN2 expression | HEK-293 ATXN2-luciferase reporter, luminescence, 24 h | AID 1745845 | Potency, µM (doses to about 57 µM), for inactives: top-dose activity change, negative = inhibition, usual class: inhibitors | actives 0.72% (n = 360,000); note: % is set by controls: 0 for no effect and ±100 for the full control effect; nearly all actives have a fitted effect of over 55% in size
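qHTS (up to 57 uM final) was run with 24 h compound exposure of reporter cells at 37 °C. Each well was multiplexed: SteadyGlo luminescence measured ATXN2-luciferase expression after a fluorogenic Gly-Phe-AFC viability readout (25 uM final).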
Numbers without * were called inactive; i = inactive; ? = inconclusive; . = not tested or not shown; [ ] = dose if it differs, or a comment. Calls come from the whole dose curve; as a rule, active = well fitted curve in the direction sought with a large enough effect; inconclusive = small, poorly fitted or top-dose-only effect, or another doubt; inactive = no such curve, though single readings can be large; an effect the other way counts as inactive or inconclusive. Potency is the fitted concentration of half-maximal effect.

SMILES | VP16 counter | TGFb SMAD3 inh | ATXN viability | HepG2 viability | RORg inh | ATXN2 expr inh
Cc1ccc(-n2c(C)nn(CC#N)c2=O)cc1 | 4% | -4% | i | 3% | 7% | -7%
CCCCCCCCCCCCCCCCCC(=O)[O][Al] | . | . | i | . | . | .
CN1CCN(C(=O)c2cc(COc3c(F)cccc3F)on2)CC1c1ccccc1 (centres undefined) | 7.1µM* | -5% | i | -20% | 7.1µM* | 13%
CCN(C(=O)c1cc2c(s1)-c1c(C)cccc1OC2)c1cc(C)ccc1C | . | 11µM* | i | -28% | . | -15%
O=C(C[n+]1ccccc1Cl)c1ccc(I)cc1 | . | -7% | . | -5% | . | .
O=C(Nc1nnc(-c2cccnc2)o1)c1cccc([N+](=O)[O-])c1 | 1.1µM* | . | . | . | 0.79µM* | .
COC(=O)c1ccc2nc(-c3ccc(S(C)(=O)=O)cc3)cn2c1 | -17% | -22% | i | -7% | 1% | 11%
CN(C)c1ccc(-c2ccc3ncnc(-n4ccnc4)c3c2)cc1 | 13µM* | . | . | . | 7.1µM* | .
Cc1cccc(NC(=O)/C(C#N)=C/c2ccc(Cl)cc2)n1 | 2% | 3% | i | 4% | 16% | .
CCOc1ccccc1CNc1ncnc2onc(-c3ccc(F)cc3)c12 | . | 3% | i | -7% | . | 1%
S=C(NC1CCCC1)N1CCN(c2cccc(Cl)c2)CC1 | -25% | ? | i | -27% | 11µM* | -35%
Cc1cc(C)nc(Nc2n[nH]c(-c3ccc(N)cc3)n2)n1 | ? | 1% | i | 4% | 0% | 0%
CCn1c(SCc2ccccc2)nnc1-c1nonc1NC(C)=O | . | -9% | i | -19% | . | -12%
C=CCNC(=S)Nc1sc2c(c1C(=O)OCC)CC(C)(CC)OC2 (centres undefined) | ? | ? | i | -3% | 2.8µM* | -13%
O=C(CN1CCCCC1)Nc1nnc(-c2ccc([N+](=O)[O-])cc2)s1 | -15% | ? | i | -9% | 10µM* | 2%
S=C(Nc1cccc(Cl)c1)Nc1ccccc1Oc1ccccc1 | ? | ? | i | -41% | 10µM* | -11%
CCN(CC)CCNC(=S)NC(=O)c1cn(-c2ccccc2)nc1-c1ccc(OC)cc1 | 13µM* | -26% | ? | -51% | 7.1µM* | -16%
Cc1cccc(NC(=O)N2CCC3(CC2)Oc2ccccc2C(=O)N3Cc2ccccc2F)c1C | . | -14% | . | -10% | . | .
COc1ccccc1-n1cc(-c2ccccc2)c2c(=S)nc[nH]c21 | 1µM* | 0% | ? | -20% | 1µM* | .
Oc1ccc(C=NNC(=S)Nc2cccnc2)nc1 | . | ? | ? | -36% | . | ?
COc1ccc(NC(=O)c2ccc(-c3ccc(-c4noc(C)n4)cc3C)cc2)cc1OCCN(C)C | ? | . | . | . | 14µM* | .
COc1ccccc1CNc1nc(=S)[nH]c2cc(OC)c(OC)cc12 | ? | 2% | i | -18% | -64% | -6%
CC(C)[C@H]1COC(c2cccc([N+](=O)[O-])c2)=N1 | -8%[96.6 µM] | . | . | . | 18%[96.6 µM] | .
CCc1nn(CC(=O)NC(C)c2ccccc2)c(=O)c2cc3sccc3n12 (centres undefined) | . | 3% | . | -3% | . | .
COc1cc(/C=C/C(=O)c2c(O)ccc3c(C)cc(=O)oc23)ccc1O | ? | 1% | i | -1% | 13µM* | -33%
SMILES | VP16 counter | TGFb SMAD3 inh | ATXN viability | HepG2 viability | RORg inh | ATXN2 expr inh
COc1cccc(N(C(=O)c2snc(C(N)=O)c2N)C(C(=O)NCC2CCCO2)c2cccs2)c1 (centres undefined) | 24% | 20% | i | -1% | ? | 8%
Cc1ccc(/C=N/Nc2nc(N3CCCCC3)nc(N3CCCCC3)n2)o1 | ? | 17% | i | -1% | 8.9µM* | -15%
COc1ccccc1NC(=S)N(Cc1ccc(C)cc1)Cc1cccnc1 | 4%[10 µM] | 0% | i | 3% | 7.9µM* | -14%
Oc1c(Cl)cc(Cl)cc1/C=C/c1ccc2cccc(O)c2n1 | 7.1µM* | ? | i | -38% | 2.5µM* | ?
CCCN1C(C(=O)c2ccccc2)=C(OC(=O)COc2ccc(C)cc2)c2ccccc2S1(=O)=O | . | ? | . | -23% | . | .
Cc1ccc2nc(NCCN)c3ncc(C)n3c2c1 | ? | . | . | . | -26% | 1.9µM*
CC1CCN(c2nc(-c3cccnc3)nc3scc(-c4ccccc4)c23)CC1 | ? | 1% | i | -12% | 46% | 8%
Cc1c(C(=O)N2CCOCC2)sc(NC(=O)c2ccc([N+](=O)[O-])cc2)c1C#N | 1% | 23% | ? | 7% | 14% | ?
O=[N+]([O-])c1cccc(/C=N/NC2=NCCCCC2)c1 | -2% | 0% | i | 0% | 5% | 13%
COc1ccccc1/C=C/C=N/NC(=O)c1ccccn1 | ? | 9% | i | 2% | ? | 10%
COc1ccccc1N=Nc1ccc(O)c2ncccc12 | 3.2µM* | ? | 16µM* | -10% | 2.8µM* | .
COC(=O)c1ccc(CSCc2ccc(C(=O)OC)o2)o1 | -5% | -3% | i | 0% | 16% | -7%
COc1ccc(C(=O)Nc2ccc(S(=O)(=O)N3CCOCC3)cc2)cc1OC | 0% | 24% | i | 1% | -4% | -18%
CC(C)CNC(=S)Nc1ccccc1F | 4.5µM* | -3% | i | -10% | 6.3µM* | 3%
Cc1nc(SCC(=O)Nc2nc3ccccc3s2)c(C#N)c(C)c1C | ? | 0% | . | -24% | 0.35µM* | -86%
CC(C)(N)C(=O)N[C@@H](Cc1cnc[nH]1)C(=O)N[C@H](Cc1ccc2ccccc2c1)C(=O)N[C@H](Cc1ccccc1)C(=O)N[C@@H](CCCCN)C(N)=O | -9% | . | . | . | 1% | .
Cc1ccc(C(C)C)c(OCC(O)CN2CCN(c3ccccc3F)CC2)c1 (centres undefined) | . | 16µM* | . | -54% | . | .
Cc1nc(NC(=S)NC(=O)c2ccccc2)sc1C | ? | -30% | i | -15% | 1.3µM* | 25%
CC(=O)NC(c1cccs1)c1cc(F)c2cccnc2c1O (centres undefined) | . | ? | 4µM* | -49% | . | ?

Compound activity deposited in PubChem by National Center for Advancing Translational Sciences (NCATS).
